High-throughput results (PubChem BioAssay)
The list is not random: actives were taken first. Their share in the collection is about 0.5%.
E coli growth-1: E. coli V3065 growth inhibition, primary screen, counter-screen for AddAB inhibitor project, absorbance, OD600. 18 h. inhibition, % at 11.9 µM. AID 449728, 2010. hit rate 0.27% among 330,000;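 active = inhibition above the campaign's mean inhibition across all tested compounds plus 3 SD, cut at about 9.9% in these data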;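 note: uninfected addAB+ strain grown without phage in ampicillin broth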
phage Ecoli inh: growth loss of phage-infected E. coli, primary screen, RecBCD inhibitor project, absorbance, with phage, HTS | inhibition, % at 11.9 µM | hit rate 0.26% among 360,000 | AID 651602, 2012; in the data active = inhibition above about 11%
E coli growth-2: E. coli growth inhibition, primary screen, OD600. Escherichia coli growth, 23 h; active compounds read low. OD600 absorbance (no concentration beside the values). hit rate 0.21% among 330,000. AID 1053175, 2014;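 active = OD600 absorbance below the run mean of sample wells minus 3.6 SD, in any replicate, cut at about 0.56 in these data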
Tat transport: E. coli Tat export inhibitors, primary screen, MC4100, TorA-mCherry reporter, fluorescence, single point. hit rate 0.036% among 340,000. inhibition, % at 10 µM. AID 488895, 2010;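 active = mean replicate inhibition at least 50% and at least half of replicates individually reaching 50%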;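 note: exported cargo escapes ClpAP degradation while cytoplasmic cargo is degraded and loses fluorescence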
AddAB inh: growth inhibition of E. coli expressing H. pylori AddAB, primary screen, AddAB inhibitor project, absorbance; hit rate 0.29% among 330,000; inhibition, % at 11.9 µM; in the data active = inhibition above about 12%
AddAB conf: growth loss of phage-infected E. coli expressing H. pylori AddAB, confirmation, AddAB inhibitor project, absorbance, E. coli V3065, T4 phage, triplicate | inhibition, % at 11.9 µM | OD; T4 phage with gene 2 nonsense mutations | AID 488942, 2010 | hit rate 64% among 880 | shares compounds with AddAB inh;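 active = mean inhibition above a set limit taken from the earlier primary screen, cut at about 13% in these data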;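 note: higher means less bacterial growth since AddAB block lets phage replicate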
RecBCD counter: growth loss of RecBCD+ E. coli with mutant T4 phage, counter-screen for AddAB inhibitor project, absorbance, V66 E. coli. shares compounds with AddAB inh. OD growth. inhibition, % at 11.9 µM. hit rate 73% among 880;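 active = mean inhibition above the mean of solvent-only control wells plus 3 SD, cut at about 4% in these data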;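 note: optical density read after an 18 h incubation at 37 °C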
bact viab count: bacterial viability inhibition counter-screen, confirmation, counter-screen for AddAB inhibitor project, absorbance; hit rate 35% among 880; absorbance (AddAB counterscreen); shares compounds with AddAB inh; inhibition, % at 11.9 µM; in the data active = inhibition above about 25%
Each line names hits and unclear results; the compound was inactive in the other large screens (follow-up assays come after a bar, where shown).

CCOc1ccc(NC(=O)CCNC(=O)c2ccco2)cc1	AddAB inh 14 | AddAB conf inactive | RecBCD counter 4.7 | bact viab count inactive
O=[N+]([O-])c1ccc(/C=N/N=C/c2ccc([N+](=O)[O-])o2)o1	none (no result: E coli growth-1, E coli growth-2, AddAB inh)
Cc1ccc(/C=C/C(=O)Nc2ccc(S(N)(=O)=O)cc2)o1	none
O=C(NCCCn1ccnc1)C(=O)NCC(c1cccnc1)N1CCN(c2ccccc2)CC1 (stereo unspecified)	E coli growth-1 97.5, AddAB inh 96.9 | AddAB conf inactive | RecBCD counter inactive | bact viab count inactive
O=[N+]([O-])c1ccc(SNc2ccccc2)c([N+](=O)[O-])c1	none (no result: E coli growth-1, E coli growth-2, AddAB inh)
CC(C)CCC(O)[C@](C)(O)C1CC[C@@]2(O)C3=CC(=O)C4CC(O)C(O)C[C@]4(C)C3CC[C@]12C (stereo partly specified)	none (no result: E coli growth-1, phage Ecoli inh, Tat transport, AddAB inh)
O=C(N/N=C/C=C/c1ccccc1)NC1CCCCC1	E coli growth-1 18, AddAB inh 37 (no result: E coli growth-2) | AddAB conf inactive | RecBCD counter inactive | bact viab count inactive
O=C(COc1ccccc1)NCC(c1ccco1)N1CCCCC1 (stereo unspecified)	E coli growth-1 98, AddAB inh 98 | AddAB conf inactive | RecBCD counter inactive | bact viab count inactive
Cc1cc(C(=O)N2CCN(c3cc(Cl)ccc3C)CC2)on1	AddAB inh 127 | AddAB conf inactive | RecBCD counter inactive | bact viab count inactive
CCn1cc(C(=O)NCc2ccncc2)c(=O)c2cc(F)c(N3CCN(C(=O)c4ccco4)CC3)cc21	E coli growth-1 92, E coli growth-2 0.071, AddAB inh 98 (no result: Tat transport) | AddAB conf 99 | RecBCD counter 8.0 | bact viab count 88
CCn1cc(C(=O)O)c(=O)c2cc(F)c(N3CCNCC3)cc21	E coli growth-1 99, Tat transport 94, AddAB inh 99 (no result: phage Ecoli inh, E coli growth-2) | AddAB conf 103 | RecBCD counter 102 | bact viab count 103
CCOc1ccc(-c2c(C(=O)NN=C(C)c3ccncc3)nnn2-c2nonc2N)cc1	none (no result: E coli growth-1, phage Ecoli inh, Tat transport, AddAB inh)
C(=NNc1nc2ccccc2[nH]1)c1cccs1	none (no result: E coli growth-1, phage Ecoli inh, Tat transport, AddAB inh)
Cc1[nH]nc(SCC(=O)Nc2ccc(C#N)cc2)c1[N+](=O)[O-]	none (no result: E coli growth-2)
CCOC(=O)/C=C/C(=O)OCC(=O)Nc1cccc(Cl)c1Cl	E coli growth-1 76, AddAB inh 97 | AddAB conf inactive | RecBCD counter inactive | bact viab count inactive
CC(=NNC(=O)c1cccc(Br)c1)c1cccc(NC(=O)c2ccc(C)o2)c1	none (no result: E coli growth-1, phage Ecoli inh, Tat transport, AddAB inh)
O=C1N/C(=N\N=Cc2cccs2)SC1Cc1cccc(Cl)c1Cl (stereo unspecified)	none (no result: E coli growth-1, phage Ecoli inh, Tat transport, AddAB inh)
Cc1cccc(NC(=O)NC(C)C(c2cccs2)N2CCOCC2)c1 (stereo unspecified)	E coli growth-1 99, AddAB inh 100 | AddAB conf inactive | RecBCD counter inactive | bact viab count inactive
CCn1cc(C(=O)OC)c(=O)c2ccc(C)nc21	none
O=C(Nc1ncccn1)c1ccc([N+](=O)[O-])o1	phage Ecoli inh 13.5, E coli growth-2 0.49, AddAB inh 59.8 | AddAB conf 95.9 | RecBCD counter 5.6 | bact viab count inactive
O=C(NCc1cccnc1)Nc1ccc2c(c1)OCO2	AddAB inh 14 | AddAB conf inactive | RecBCD counter inactive | bact viab count inactive
O=S(=O)(Nc1cccc2ncccc12)c1cccs1	AddAB inh 18 (no result: phage Ecoli inh) | AddAB conf inactive | RecBCD counter 5.2 | bact viab count inactive
CC(NC(=O)c1[nH]cnc1C(=O)Nc1nccs1)c1ccccc1 (stereo unspecified)	none (no result: E coli growth-1, phage Ecoli inh, Tat transport, AddAB inh)
COc1ccc(NC(=O)CSc2nc3ncccc3[nH]2)cc1OC	AddAB inh 12.5 | AddAB conf inactive | RecBCD counter inactive | bact viab count inactive
CC(C)(C)C1CCC(=O)N(C(CC#N)Cc2ccccc2)CC1 (stereo unspecified)	none (no result: E coli growth-1, phage Ecoli inh, Tat transport, AddAB inh)
Cn1ccnc1SCC(=O)c1ccc(O)cc1	none
COc1ccc(CC(=O)NN=Cc2sccc2C)cc1	none (no result: E coli growth-1, phage Ecoli inh, Tat transport, AddAB inh)
